Results published in publication PMC4336329 (PLoS ONE, 2015).
Out of some 310,000 compounds screened, about 14,000 (4.5%) showed an effect of 50% or more. Effects have a minus sign here. Only a selection was taken, and strong results are over-represented in it overall.

Each molecule was assayed against human ether-à-go-go-related gene (hERG) potassium channel (human, UniProt Q12809) (assay: primary screen, population patch clamp on CHO cells stably expressing hERG; higher = less effect of the substance).
Chain of human ether-à-go-go-related gene (hERG) potassium channel (Q12809 whole entry, looked up): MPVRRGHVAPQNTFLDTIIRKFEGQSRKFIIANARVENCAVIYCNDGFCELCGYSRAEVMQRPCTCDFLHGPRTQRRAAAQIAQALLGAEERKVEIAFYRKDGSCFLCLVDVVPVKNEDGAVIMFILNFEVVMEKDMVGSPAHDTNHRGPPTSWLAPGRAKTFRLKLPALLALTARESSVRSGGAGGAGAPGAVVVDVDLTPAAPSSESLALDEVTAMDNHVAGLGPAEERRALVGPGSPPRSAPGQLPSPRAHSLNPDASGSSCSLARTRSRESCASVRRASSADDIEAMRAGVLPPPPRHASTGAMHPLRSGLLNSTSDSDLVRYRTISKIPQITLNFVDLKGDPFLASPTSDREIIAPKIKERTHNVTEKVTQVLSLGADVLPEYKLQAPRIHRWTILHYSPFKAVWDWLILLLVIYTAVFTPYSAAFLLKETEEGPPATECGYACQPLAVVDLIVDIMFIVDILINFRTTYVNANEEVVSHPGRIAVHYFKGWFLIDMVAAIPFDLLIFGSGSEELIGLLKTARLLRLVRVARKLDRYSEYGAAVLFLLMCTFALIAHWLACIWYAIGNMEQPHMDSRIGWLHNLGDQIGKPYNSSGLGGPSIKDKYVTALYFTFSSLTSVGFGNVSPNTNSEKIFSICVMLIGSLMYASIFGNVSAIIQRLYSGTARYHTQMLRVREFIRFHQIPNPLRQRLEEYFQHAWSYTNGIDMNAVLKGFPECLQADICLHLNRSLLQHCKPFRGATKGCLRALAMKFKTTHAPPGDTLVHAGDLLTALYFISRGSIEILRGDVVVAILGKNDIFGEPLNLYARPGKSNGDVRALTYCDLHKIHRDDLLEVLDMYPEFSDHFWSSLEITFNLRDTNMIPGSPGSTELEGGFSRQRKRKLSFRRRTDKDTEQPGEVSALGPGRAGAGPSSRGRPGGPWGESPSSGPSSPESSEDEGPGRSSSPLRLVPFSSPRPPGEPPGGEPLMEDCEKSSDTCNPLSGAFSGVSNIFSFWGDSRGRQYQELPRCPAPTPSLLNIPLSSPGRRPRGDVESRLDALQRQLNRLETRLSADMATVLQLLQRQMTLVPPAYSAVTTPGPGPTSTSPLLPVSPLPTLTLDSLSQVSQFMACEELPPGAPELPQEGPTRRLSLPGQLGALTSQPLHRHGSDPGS
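Also: peak tail current of the secondary pulse compared with the same well before compound.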

Row | Structure (SMILES) | hERG current change (%, negative = inhibition) at 10uM [%]
1 | Cc1onc(-c2cccc(Cl)c2Cl)c1C(=O)O/N=C(\N)c1ccc([N+](=O)[O-])o1 | -65
2 | Fc1ccc(-c2cc(C(F)(F)F)nc(NCc3cccs3)n2)cc1 | 14.4
3 | Cc1cccc(-n2nnnc2SCC(=O)NCC2(N3CCOCC3)CCCCC2)c1C | -57.9
4 | COc1ccc2c(c1)cc(C(=O)O)n2C | -6.02
5 | Cl.O=C(CCN1Cc2ccccc2C1)c1ccc2c(c1)OCCO2 | -8.74
6 | Cc1cc(C)c[n+](-c2[nH]c(=O)sc2/C=N/N=C(\N)[S-])c1 | 22
7 | COc1ccc2[nH]c(=O)c(CN(C(C)=O)c3ccc(C)cc3C)cc2c1 | 1.02
8 | O=C(Nc1ccccc1)OCc1ccccn1 | 10.8
9 | COc1ccc(-n2c3c(cc(C(=O)NNc4ccccc4C)c2=O)C(=O)CC(C)(C)C3)cc1 | 17.7
10 | COc1ccccc1CNC1CCCc2ccccc21.O=C(O)C(=O)O (stereo not shown) | -6.19
11 | COc1ccc(CCN=c2c([N+](=O)[O-])nn(-c3cccc(C)c3)n2O)cc1OC | -34.1
12 | COc1cc(NC(=O)c2ccnc(N)c2)cc(C(=O)Nc2cccc(C(F)(F)F)c2)c1 | -31.3
13 | Cc1ccc(CSc2nnc(-c3ccccn3)n2C)cc1 | -3.39
14 | COc1ccc2c(c1)C(=O)N(c1ccc(C)cc1C)C(=O)C2 | 7.6
15 | O=C(c1ccco1)c1cn(Cc2ccccc2)c2ccccc12 | -6.75
16 | CCCCN(C)CCNC(=O)c1cc(-c2cccnc2)nc2ccc(S(=O)(=O)N3CCC(C)CC3)cc12 | -35.5
17 | NNC(=O)CN1C(=O)CN=C(c2ccccc2)c2cc(Br)ccc21 | -5.51
18 | CN(C)CCCCOc1cccc(Br)c1.O=C(O)C(=O)O | -23.7
19 | C/C(=C1\SC(N2CCOCC2)=NC1=O)c1ccccc1 | -12.5
20 | CSCC[C@H](NC(=O)Nc1cccc(C(F)(F)F)c1)C(=O)O | -0.0702
21 | COc1cc(/C=N/NC(=O)c2ccncc2)ccc1OCc1cnc(Cl)s1 | 2.43
22 | Cc1ccc(-n2c(SCC(=O)NCc3cccs3)nnc2-c2ccoc2C)cc1 | -74.8

Row | Structure (SMILES) | hERG current change (%, negative = inhibition) at 10uM [%]
23 | COc1ccccc1CNCc1cc(OC)c(OC)cc1OC | -10.3
24 | O=[N+]([O-])c1cc2c(c(CSc3nnc4ccccn34)c1)OCOC2 | -12.4
25 | O=C(CSc1ccc2nnc(-c3ccccn3)n2n1)Nc1nccs1 | -27.6
26 | CCN(CC)CCN(Cc1cc2cc(C)ccc2[nH]c1=O)C(=S)Nc1ccccc1 | -50.6
27 | COc1ccccc1C1OC(c2cccc([N+](=O)[O-])c2)=NN1C(C)=O (stereo not shown) | -62
28 | COc1ccc(C(CCN2CCCCC2)c2c(OC)cc(OC)c3c(-c4ccccc4)cc(=O)oc23)cc1 (stereo not shown) | -55.1
29 | COc1ccc(CC(=O)N/N=C/c2ccc(-c3cccc(C(=O)O)c3)o2)cc1OC | 3.33
30 | Cc1ccc(N2CCN(CC(O)COc3cccc(C)c3)CC2)cc1 (stereo not shown) | -55.1
31 | O=S(=O)(c1ccc(Br)s1)N1CCN(c2ncccn2)CC1 | -3.42
32 | COc1ccc(CCNC(=O)c2cc3c(=O)n4ccccc4nc3n(CCCN3CCOCC3)c2=N)cc1 | -79
33 | O=C(CCC1N=C2c3ccccc3N=C(SCc3ccc(F)cc3)N2C1=O)NCc1ccco1 (stereo not shown) | -70.9
34 | Cc1ccc(CS(=O)Cc2ccc(C(=O)N3CCOCC3)o2)cc1 (stereo not shown) | -33.3
35 | CC(C)c1ccc(NC(=O)CNCC(c2ccccc2)N(C)C)cc1 (stereo not shown) | -27.6
36 | O=C(Oc1ccccc1C(=S)N1CCOCC1)c1ccccc1 | 7.59
37 | CCn1c(SCc2nc(-c3ccccc3)no2)nc2ccccc21 | -24.6
38 | O=C(Cn1c(CN2CCCCC2)nc2ccccc2c1=O)NCc1ccco1 | -15.4
39 | CCn1ncc(/C=C/C(=O)c2ccccc2)c1C | 5.83
40 | CN1CCN(C(=O)CN(C)S(=O)(=O)c2ccc(F)cc2)CC1 | 16.8
41 | O=C(Oc1ccc(/C=N/Nc2ccccc2)cc1)c1ccccc1 | 15.4
42 | Cc1sc2nc(CN3CCCCC3)nc(Nc3ccc4c(c3)OCCO4)c2c1C | -85.8
43 | CCCCOc1ccc(C(=O)Nn2cnnc2)cc1 | -0.225
